What was measured:
Assay in all cases: log2 ratio of Biotin-Ahx-Ub-VS probe labelling (fragment/DMSO); higher = less target engagement (more negative = stronger competition), active = hit call of the paper (q ≤ 0.05, log2 ratio ≤ -1)
Settings in all cases: compound concentration: 200 uM; treatment time: 3 h
USP34 = USP34 (UniProt Q70CQ2)
Outline: (§1)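 HEK293T lysate (495 µg per sample, in Tris/CHAPS/IGEPAL buffer with protease inhibitors) was treated in triplicate with fragment at 200 µM or with DMSO for 3 h. It was then treated with Biotin-Ahx-Ub-VS (0.5 µM final) for 1 h. Labelled DUBs were NeutrAvidin-enriched, digested with LysC and trypsin, and run by diaPASEF LC-MS/MS. Spectronaut label-free quantities were global-median-normalised. Values are average log2 ratios fragment/DMSO by unpaired t-test, using proteins with ≥2 unique peptides.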

USP36 = biological target: T1, USP36 (UniProt Q9P275)
T1 sequence (whole entry): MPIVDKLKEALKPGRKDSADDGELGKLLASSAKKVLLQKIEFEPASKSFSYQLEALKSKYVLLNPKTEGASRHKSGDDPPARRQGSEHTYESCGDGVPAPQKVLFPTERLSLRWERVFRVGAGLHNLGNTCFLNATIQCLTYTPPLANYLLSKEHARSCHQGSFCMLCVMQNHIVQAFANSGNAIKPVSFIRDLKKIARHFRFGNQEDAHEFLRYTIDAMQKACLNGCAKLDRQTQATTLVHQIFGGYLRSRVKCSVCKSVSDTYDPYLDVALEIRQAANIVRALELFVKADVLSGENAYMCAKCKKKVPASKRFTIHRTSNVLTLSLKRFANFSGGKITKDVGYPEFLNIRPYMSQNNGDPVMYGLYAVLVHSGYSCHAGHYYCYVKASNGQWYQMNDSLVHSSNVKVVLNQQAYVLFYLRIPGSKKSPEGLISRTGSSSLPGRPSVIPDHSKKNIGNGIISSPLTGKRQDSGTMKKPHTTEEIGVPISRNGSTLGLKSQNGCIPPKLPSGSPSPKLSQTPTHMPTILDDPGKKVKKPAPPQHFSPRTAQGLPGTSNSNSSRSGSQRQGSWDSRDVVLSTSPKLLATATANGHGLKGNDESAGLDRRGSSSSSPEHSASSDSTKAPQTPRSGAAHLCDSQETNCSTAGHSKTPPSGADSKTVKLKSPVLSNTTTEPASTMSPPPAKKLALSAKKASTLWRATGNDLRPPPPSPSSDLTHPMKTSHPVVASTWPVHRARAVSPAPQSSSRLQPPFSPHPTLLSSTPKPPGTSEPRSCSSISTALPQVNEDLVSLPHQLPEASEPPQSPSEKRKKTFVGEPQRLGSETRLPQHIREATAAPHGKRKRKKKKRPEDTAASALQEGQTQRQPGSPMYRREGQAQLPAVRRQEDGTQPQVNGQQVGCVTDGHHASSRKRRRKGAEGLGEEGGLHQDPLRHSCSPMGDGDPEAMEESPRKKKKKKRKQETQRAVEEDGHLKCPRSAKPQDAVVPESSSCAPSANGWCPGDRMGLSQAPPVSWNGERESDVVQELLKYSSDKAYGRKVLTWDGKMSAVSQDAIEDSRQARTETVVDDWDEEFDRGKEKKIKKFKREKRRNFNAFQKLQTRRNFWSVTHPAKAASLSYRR
Outline: as §1

USP38 = biological target: T2, USP38 (UniProt Q8NB14)
T2 sequence (whole entry): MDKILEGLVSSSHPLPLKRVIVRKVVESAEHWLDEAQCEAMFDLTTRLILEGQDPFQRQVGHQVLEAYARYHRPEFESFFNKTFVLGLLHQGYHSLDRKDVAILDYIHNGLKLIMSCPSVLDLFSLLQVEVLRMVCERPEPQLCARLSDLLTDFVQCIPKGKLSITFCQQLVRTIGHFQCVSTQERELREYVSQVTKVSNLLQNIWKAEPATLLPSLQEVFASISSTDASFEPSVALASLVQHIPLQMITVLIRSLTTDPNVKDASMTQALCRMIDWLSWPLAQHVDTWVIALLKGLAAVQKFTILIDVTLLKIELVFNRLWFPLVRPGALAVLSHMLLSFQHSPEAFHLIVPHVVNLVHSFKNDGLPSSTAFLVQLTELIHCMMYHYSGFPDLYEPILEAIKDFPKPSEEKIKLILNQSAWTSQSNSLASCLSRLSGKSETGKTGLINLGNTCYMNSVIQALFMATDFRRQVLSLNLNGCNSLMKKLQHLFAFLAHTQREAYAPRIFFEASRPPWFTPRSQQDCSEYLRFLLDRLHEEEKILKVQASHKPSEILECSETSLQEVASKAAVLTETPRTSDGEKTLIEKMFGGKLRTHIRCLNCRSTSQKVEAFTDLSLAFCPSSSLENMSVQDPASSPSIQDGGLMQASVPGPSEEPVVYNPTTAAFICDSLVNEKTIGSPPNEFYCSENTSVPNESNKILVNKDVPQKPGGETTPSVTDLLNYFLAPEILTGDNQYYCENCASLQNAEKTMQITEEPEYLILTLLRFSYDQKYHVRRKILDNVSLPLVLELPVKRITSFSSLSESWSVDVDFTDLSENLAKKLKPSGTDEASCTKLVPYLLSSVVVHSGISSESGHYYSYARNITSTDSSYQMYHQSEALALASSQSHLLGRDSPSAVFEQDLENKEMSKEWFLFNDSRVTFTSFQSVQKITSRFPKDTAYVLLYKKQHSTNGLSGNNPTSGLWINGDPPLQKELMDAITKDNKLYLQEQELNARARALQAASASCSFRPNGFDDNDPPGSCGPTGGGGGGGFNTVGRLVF
Outline: as §1

USP39 = biological target: T3, USP39 (UniProt Q53GS9)
T3 sequence (whole entry): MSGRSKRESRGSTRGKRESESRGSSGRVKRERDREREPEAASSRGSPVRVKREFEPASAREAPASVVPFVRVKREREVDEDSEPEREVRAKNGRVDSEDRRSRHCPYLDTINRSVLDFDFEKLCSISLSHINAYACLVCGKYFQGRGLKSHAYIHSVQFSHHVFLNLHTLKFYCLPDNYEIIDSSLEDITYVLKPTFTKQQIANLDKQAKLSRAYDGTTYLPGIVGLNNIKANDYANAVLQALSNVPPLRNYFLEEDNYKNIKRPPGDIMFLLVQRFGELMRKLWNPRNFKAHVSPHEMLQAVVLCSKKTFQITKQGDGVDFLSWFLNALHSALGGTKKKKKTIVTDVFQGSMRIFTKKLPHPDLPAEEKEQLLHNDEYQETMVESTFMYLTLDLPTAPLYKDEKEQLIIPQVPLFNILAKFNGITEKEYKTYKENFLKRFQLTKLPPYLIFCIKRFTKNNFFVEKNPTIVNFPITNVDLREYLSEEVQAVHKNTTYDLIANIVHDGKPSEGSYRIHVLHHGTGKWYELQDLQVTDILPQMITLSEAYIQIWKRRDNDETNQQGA
Outline: as §1

USP4 = biological target: T4, USP4 (UniProt Q13107)
T4 sequence (whole entry): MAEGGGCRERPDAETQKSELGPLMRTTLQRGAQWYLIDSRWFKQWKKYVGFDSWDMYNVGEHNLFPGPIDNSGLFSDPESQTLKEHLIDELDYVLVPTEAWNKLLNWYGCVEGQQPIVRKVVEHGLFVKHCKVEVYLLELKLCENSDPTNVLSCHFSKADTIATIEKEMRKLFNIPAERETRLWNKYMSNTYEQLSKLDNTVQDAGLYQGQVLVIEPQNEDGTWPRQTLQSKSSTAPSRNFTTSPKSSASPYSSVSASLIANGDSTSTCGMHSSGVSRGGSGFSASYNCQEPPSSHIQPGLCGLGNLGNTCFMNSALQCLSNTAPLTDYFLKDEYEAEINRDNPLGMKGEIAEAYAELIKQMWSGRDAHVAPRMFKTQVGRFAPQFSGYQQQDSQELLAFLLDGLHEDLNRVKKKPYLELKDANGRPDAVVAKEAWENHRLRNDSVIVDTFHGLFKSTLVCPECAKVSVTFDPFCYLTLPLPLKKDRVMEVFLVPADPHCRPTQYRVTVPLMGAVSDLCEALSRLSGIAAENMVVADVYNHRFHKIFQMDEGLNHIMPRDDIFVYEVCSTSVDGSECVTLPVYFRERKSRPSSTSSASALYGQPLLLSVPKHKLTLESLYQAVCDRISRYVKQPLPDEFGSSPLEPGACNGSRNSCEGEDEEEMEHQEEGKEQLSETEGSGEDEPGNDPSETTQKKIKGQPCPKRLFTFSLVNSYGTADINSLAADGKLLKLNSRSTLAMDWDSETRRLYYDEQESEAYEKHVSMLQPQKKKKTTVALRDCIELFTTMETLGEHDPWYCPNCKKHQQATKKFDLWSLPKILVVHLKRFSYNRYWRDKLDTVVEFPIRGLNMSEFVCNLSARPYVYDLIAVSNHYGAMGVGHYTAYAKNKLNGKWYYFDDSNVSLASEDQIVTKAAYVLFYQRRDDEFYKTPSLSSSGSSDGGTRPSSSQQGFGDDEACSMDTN
Outline: as §1

Measured: log2 ratio of Biotin-Ahx-Ub-VS probe labelling

USP34, sequence (Q70CQ2 whole entry, the tested form may be a part): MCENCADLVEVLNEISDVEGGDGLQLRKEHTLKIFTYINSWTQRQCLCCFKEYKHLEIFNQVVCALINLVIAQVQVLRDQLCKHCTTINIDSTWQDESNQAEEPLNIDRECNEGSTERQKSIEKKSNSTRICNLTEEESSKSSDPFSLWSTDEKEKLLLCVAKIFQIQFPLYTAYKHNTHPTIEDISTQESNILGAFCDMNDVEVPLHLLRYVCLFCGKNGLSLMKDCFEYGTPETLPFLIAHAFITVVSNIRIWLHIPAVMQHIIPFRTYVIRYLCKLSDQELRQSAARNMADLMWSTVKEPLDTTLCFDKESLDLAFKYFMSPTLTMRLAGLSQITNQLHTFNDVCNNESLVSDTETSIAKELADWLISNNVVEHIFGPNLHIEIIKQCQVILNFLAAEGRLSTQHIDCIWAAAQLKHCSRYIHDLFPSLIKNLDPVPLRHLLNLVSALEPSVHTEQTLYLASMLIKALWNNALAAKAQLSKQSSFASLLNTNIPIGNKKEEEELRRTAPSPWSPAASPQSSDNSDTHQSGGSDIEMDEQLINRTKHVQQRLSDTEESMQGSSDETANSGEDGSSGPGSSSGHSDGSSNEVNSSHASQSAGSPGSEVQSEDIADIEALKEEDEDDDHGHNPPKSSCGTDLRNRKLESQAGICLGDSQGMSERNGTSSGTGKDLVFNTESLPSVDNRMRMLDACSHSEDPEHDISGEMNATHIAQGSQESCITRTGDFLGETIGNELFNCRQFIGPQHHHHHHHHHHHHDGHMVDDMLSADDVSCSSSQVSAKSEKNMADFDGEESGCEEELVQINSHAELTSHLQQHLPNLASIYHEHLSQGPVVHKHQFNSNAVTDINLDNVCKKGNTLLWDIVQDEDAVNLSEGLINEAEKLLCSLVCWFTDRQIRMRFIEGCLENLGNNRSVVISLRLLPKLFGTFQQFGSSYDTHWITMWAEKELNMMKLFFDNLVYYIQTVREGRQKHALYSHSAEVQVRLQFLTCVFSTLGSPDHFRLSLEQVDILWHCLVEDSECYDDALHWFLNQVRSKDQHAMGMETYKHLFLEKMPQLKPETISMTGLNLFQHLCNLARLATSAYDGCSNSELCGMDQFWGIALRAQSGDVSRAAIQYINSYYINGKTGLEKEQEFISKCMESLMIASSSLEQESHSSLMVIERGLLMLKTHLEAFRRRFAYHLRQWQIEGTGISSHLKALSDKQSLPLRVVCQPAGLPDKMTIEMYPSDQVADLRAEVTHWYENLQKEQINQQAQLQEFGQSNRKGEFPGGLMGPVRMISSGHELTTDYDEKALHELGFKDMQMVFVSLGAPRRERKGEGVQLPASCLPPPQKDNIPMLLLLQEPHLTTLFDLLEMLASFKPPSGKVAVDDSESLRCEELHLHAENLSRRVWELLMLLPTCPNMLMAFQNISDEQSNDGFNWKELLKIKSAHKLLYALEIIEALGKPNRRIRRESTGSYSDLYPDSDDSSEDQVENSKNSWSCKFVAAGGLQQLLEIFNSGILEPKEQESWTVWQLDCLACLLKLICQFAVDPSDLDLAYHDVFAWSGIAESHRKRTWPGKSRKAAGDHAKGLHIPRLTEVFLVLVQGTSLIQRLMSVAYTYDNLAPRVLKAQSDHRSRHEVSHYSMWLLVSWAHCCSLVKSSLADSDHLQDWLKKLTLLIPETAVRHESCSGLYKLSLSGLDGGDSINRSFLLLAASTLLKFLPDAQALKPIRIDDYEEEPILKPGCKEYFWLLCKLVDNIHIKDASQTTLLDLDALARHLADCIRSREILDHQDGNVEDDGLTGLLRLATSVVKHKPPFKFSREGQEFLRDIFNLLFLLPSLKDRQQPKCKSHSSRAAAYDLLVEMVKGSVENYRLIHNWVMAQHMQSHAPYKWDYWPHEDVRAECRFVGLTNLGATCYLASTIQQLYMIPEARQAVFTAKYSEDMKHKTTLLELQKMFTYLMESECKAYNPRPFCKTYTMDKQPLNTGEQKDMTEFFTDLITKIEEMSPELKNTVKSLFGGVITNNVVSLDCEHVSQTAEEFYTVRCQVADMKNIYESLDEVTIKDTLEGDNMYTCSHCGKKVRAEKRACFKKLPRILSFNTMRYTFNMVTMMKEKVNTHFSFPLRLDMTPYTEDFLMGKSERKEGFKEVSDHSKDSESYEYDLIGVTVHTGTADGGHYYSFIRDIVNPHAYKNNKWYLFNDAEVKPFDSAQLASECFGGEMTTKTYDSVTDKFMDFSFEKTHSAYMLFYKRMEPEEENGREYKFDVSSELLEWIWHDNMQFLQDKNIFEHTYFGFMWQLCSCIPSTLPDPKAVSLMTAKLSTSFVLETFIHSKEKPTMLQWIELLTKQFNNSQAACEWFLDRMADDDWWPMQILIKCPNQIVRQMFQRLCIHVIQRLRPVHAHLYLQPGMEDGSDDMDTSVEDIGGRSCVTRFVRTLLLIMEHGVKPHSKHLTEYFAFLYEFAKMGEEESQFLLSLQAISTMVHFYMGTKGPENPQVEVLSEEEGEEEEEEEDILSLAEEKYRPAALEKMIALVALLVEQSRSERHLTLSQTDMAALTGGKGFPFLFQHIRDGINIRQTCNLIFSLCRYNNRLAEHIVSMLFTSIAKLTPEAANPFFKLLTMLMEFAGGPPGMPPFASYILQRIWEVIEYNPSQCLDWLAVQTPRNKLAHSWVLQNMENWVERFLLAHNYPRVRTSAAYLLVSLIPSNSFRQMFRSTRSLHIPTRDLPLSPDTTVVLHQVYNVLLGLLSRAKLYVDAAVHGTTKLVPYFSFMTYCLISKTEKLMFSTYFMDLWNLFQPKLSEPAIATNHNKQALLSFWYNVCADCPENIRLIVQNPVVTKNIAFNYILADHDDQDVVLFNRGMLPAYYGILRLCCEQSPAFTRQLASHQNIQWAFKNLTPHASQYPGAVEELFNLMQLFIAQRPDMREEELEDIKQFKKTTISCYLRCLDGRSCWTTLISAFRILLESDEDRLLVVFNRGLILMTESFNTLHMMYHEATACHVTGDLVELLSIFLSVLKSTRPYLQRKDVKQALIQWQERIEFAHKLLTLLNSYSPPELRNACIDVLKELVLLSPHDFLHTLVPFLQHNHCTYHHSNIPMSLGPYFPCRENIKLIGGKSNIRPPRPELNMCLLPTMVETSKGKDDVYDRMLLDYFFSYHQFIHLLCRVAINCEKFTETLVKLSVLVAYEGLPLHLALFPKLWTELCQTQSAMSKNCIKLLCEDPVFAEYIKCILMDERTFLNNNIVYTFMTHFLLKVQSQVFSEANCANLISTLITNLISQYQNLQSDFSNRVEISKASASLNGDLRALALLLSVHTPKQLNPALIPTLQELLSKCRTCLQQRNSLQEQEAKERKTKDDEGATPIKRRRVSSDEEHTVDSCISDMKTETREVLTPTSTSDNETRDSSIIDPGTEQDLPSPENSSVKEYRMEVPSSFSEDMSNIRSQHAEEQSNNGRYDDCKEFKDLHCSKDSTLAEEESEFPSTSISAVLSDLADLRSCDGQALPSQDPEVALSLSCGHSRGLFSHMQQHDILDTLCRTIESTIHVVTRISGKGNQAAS

Cl.O=C(CCl)N1CCn2ncc(O)c2C1
inactive: USP34 -0.237 | USP36 -0.037 | USP38 -0.188 | USP39 0.194 | USP4 -0.298
